High-throughput results (PubChem BioAssay)
HPGD inh = qHTS Assay for Inhibitors of HPGD (15-Hydroxyprostaglandin Dehydrogenase). purified HPGD, NADH fluorescence kinetic, PGE2 substrate. hit rate 4.3% among 150,000. 15-hydroxyprostaglandin dehydrogenase [NAD(+)] (Homo sapiens), P15428. Potency, µM, actives largely listed as inhibitors
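20 nM HPGD preincubated 15 min at room temperature with compound in 50 mM Tris-HCl pH 8, 0.01% Tween 20. Started with 1 mM NAD+ and 30 uM prostaglandin E2; NADH fluorescence (360/450 nm) read 5 times over 30-s intervals, last minus first.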
PNC inhibitor = High Content Assay for Compounds that inhibit the Assembly of the Perinucleolar Compartment | PC3M PTB-GFP, PNC prevalence imaging, 16 h; stronger effect = lower value | activity change (PNC), negative = inhibition, % at 10 µM | hit rate 3.1% among 140,000 | AID 2417, 2010;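 active means readout at or below -70, meaning at least 70% loss of cells showing the perinucleolar compartment, a nuclear body marking cancer cells; inconclusive means readout between -30 and a set limit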
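Read-out is percentage of cells bearing a perinucleolar compartment, from automated 20x imaging of fixed, Hoechst-stained PC3M PTB-GFP cells. Cells were seeded 4 h, then exposed 16 h to compound (23 nl of library stock) in duplicate plates.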
ALDH1A1 block = qHTS Assay for Inhibitors of Aldehyde Dehydrogenase 1 (ALDH1A1); Aldehyde dehydrogenase 1A1 (Homo sapiens), P00352; Purified ALDH1A1, NADH fluorescence, propionaldehyde substrate; Potency, µM (top dose mostly 75.3 µM), hits mostly inhibitors; hit rate 7.3% among 220,000
Target sequence (P00352 whole entry, looked up): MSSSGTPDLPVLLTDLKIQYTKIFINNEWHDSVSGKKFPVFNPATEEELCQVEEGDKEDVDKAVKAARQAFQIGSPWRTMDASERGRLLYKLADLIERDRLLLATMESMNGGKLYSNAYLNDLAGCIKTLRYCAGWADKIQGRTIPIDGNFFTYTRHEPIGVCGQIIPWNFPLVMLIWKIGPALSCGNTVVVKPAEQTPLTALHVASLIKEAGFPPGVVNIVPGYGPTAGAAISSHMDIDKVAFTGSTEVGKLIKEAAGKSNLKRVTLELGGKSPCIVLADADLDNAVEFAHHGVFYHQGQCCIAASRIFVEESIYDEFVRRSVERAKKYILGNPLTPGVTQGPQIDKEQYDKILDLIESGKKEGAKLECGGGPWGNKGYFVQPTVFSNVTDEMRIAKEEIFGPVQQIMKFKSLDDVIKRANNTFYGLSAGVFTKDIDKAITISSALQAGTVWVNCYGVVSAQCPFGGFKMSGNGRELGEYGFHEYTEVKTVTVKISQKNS
12-hLO inh = qHTS Assay for Inhibitors of 12-hLO (12-human lipoxygenase) | purified 12-hLO, xylenol orange hydroperoxide absorbance | hit rate 0.12% among 150,000 | Potency, µM (highest dose often 57.1 µM), actives largely listed as inhibitors; active means well fitted inhibition curve with a large enough effect; inconclusive means small, poorly fitted or top-dose-only effect; further: nearly all actives have a fitted effect of over 55% in size
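Xylenol orange chromogenic assay: hydroperoxide from 12hLO oxidises Fe(II), giving red-shifted Fe(III)-XO absorbance. Conditions: 150 nM enzyme, 40 uM arachidonic acid, 25 mM Hepes pH 7.0, 0.01% Triton X-100, 30 min, room temperature.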
Lamin A splicing = qHTS Assay for Modulators of Lamin A Splicing. HeLa LMNA splicing GFP/RFP minigene ratio, 48 h. Potency, µM (top dose mostly 46.1 µM), most hits filed as inhibitors. hit rate 0.01% among 200,000. AID 1487, 2009; active means well fitted inhibition curve with a large enough effect in the signal ratio, with a control signal flat, not every such curve was filed as active; inconclusive means small, poorly fitted or top-dose-only effect, or effect the other way, or a change in a side signal; the % refers to the signal ratio
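S3 HeLa cells stably expressing lamin A-EGFP splicing minigene plus DsRed2, 600 cells/well, 48 h compound exposure at 37C. Laser-scanning cytometry; analysed as GFP (500-530 nm)/RFP (575-640 nm) total intensity ratio; 0.5% DMSO vehicle.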
Numbers stand for hits; - = inactive; ? = inconclusive; . = not tested or not shown; ! = a repeat was not active; [ ] = remark or other dose. Rows were chosen to be rich in hits. Some 10% of all compounds tested hit in one or more screens of this group. Unless noted, the call rests on the fitted dose curve; in most records, active means well fitted inhibition curve with a large enough effect (not every such curve was filed as active); inconclusive means small, poorly fitted or top-dose-only effect, or another doubt; inactive means no such curve, though single readings can be large or run the other way.

SMILES	HPGD inh	PNC inhibitor	ALDH1A1 block	12-hLO inh	Lamin A splicing
COc1ccc(CCn2c(C)c(C(C)=O)c(C(C)=O)c2C)cc1OC	.	.	-	.	-[9.22 µM]
COc1cccc(NC(=O)/C=C/c2ccco2)c1	.	.	25µM	.	?
CCN(CC)S(=O)(=O)N1CCC(C(=O)NCC2COc3ccccc3O2)CC1 (stereo not drawn)	-	-	2.5µM	-	-
CCNc1nc(CN2CCOCC2)nc2sc3c(c12)CCC3	-	-	?	-	-
COCC(=O)Nc1ccc(N(C)C)cc1	?	-81	-	-	-
NC(=S)NNc1cccc2cccnc12	.	.	3.5µM	.	.
COc1ccccc1NC(=O)CSc1nc2ccccc2c2nc(-c3ccccc3)nn12	.	.	.	.	-
Cc1cc(C)n(-c2nc(Nc3ccccc3)nc(-n3nc(C)cc3C)n2)n1	-	?	-	-	-
CCOc1cccc2cc(-c3nc4sc(C(=O)Nc5ccc(C)cc5)c(C)c4c(=O)[nH]3)c(=O)oc12	.	.	.	.	-
COc1ccc(/C=N/NC(=O)c2cccc(Br)c2)cc1CSc1ccccn1	?	-	?	-	?
COc1ccc(/C=C(\C#N)C(N)=O)cc1OC	-	.	-[13.5 µM]	-[11.4 µM]	.
CCCCCCCNC1=CC(=O)CC(c2ccco2)C1 (stereo not drawn)	-	-	25µM	-	-
COc1cccc(N2CC(NC(=O)c3cccc(OC)c3OC)CC2=O)c1 (stereo not drawn)	.	.	.	.	-
COCCNC(=O)Nc1cc(C(=O)NCc2ccc(C(C)C)cc2)ccc1N1CCCC1	.	.	.	.	-
COc1cc(CNC(=O)c2sc3ncccc3c2-n2cccc2)cc(OC)c1OC	.	.	.	.	-
CCCCC/C=C\C/C=C\C/C=C\C/C=C\CCCCCC(N)=O	-	.	-	-	.
COC(=O)c1ccc(CN(Cc2ccc(OC)c(OC)c2)S(=O)(=O)c2ccc(F)c(C(=O)Nc3cc(C)ccc3C)c2)cc1	.	.	.	.	-
Cc1ccc(Cn2ccc(NC(=O)c3nc4ncccn4n3)n2)cc1	-	-	-	-	?
COC(=O)c1c(NC(=O)c2nc3nc(C)cc(C(F)F)n3n2)sc2c1CCC2	-	-	13µM	-	-
CN1CCN(C(=O)c2ccc(CSc3ccc(Cl)cc3)cc2)CC1	8.9µM	?	-	-	?
CN(C)c1ncc2nc(-c3cccs3)c(=O)n(C)c2n1	.	.	-	.	-
O=C(Nc1ccc(F)cc1)Nc1nnc(-c2ccco2)s1	.	.	-	.	-
COC(=O)c1cc(NC(=O)c2c(Cl)cnn2C)cc(C(=O)OC)c1	-	-101	-	-	-
O=S(=O)(CCSc1nc2ccccc2s1)c1nc2ccccc2s1	-	-	0.1µM	-	?
COc1ccccc1/C=N/NC(=O)c1ccc(NC(=O)c2cccc([N+](=O)[O-])c2)cc1	.	.	7.94µM	.	?
SMILES	HPGD inh	PNC inhibitor	ALDH1A1 block	12-hLO inh	Lamin A splicing
O=c1cc(O)n(-c2ccc(F)cc2)c(=S)[nH]1	28µM	-	-	-	-
COc1cc(CC(=O)O)ccc1O	-	.	25µM!	-	-
CCOC(=O)N1CCN(S(=O)(=O)N2CCCC(C(=O)NCc3cc(OC)ccc3OC)C2)CC1 (stereo not drawn)	.	.	.	.	-
CCOC(=O)c1c(C)oc2c1c(C=NCC1CCCO1)c(O)c1ccccc12 (stereo not drawn)	-	-	-	-	-
N#C/C(Cn1c[n+](NC(=O)Nc2ccccc2)cn1)=N/O	-	-	32µM	-	-
Cc1ccc(-n2[nH]c(C)c(C=Nc3ccc4[nH]c(=O)[nH]c4c3)c2=O)cc1	-	-	-	-	-
Cc1ccccc1NC(=O)c1ccc(NS(=O)(=O)c2cc(C(C)(C)C)cc(C)c2C)cc1	-	?	2.8µM	-	-
COc1ccc(N2C(=O)CC(NC3CCCCNC3=O)C2=O)cc1 (stereo not drawn)	-	?	20µM	-	-
CC1C[C@@]2(NC(=O)NC2=O)C(C)CN1C (stereo partly drawn)	-	-100	-	-	-
COc1ccc(N2CCN(c3nc4c(c(=O)n(C)c(=O)n4C)n3Cc3ccccc3)CC2)cc1	-	-	?	-	-
COc1ccc(/C=C2\CCOC2=O)cc1	-	?	-	-	-
CCOc1ccc(CNC(=O)CCS(=O)(=O)c2cc3c(cc2Cl)NC(=O)CO3)cc1OC	.	.	.	.	-
COc1ccccc1CNC(=O)c1ccoc1C	-	-	?	-	-
CC1(C)CC(=O)C2=C(C1)N=C1SCCC(=O)N1C2c1cccc([N+](=O)[O-])c1 (stereo not drawn)	.	.	10µM	.	?
O=C(NCC1CCCO1)c1sc2ccccc2c1Cl (stereo not drawn)	8.9µM	-	?	-	-
Cc1ccc(OCC(=O)Nc2ccc(N(C)C)cc2)cc1	-	-	-	-	-
Oc1ccc(/C=N/Nc2nccnc2Cl)c(O)c1	28.2µM	-	?	-	?
COc1ccccc1NC(=O)CN1CCN(CC(=O)Nc2ccc3c(c2)OCO3)CC1	-	-	11µM	-	-
C=CCN1C(c2cccc(C(F)(F)F)c2)=CS/C1=C(/C#N)c1nnc(N2CCOCC2)n1-c1ccccc1	-	-	14µM	-	?
COc1cccc(/C=N/Nc2ncnc(Cl)c2N)c1O	-	?	-	-	?
O=C(CSc1nnc(-c2ccncc2)o1)c1ccc2c(c1)OCCO2	.	.	0.79µM	.	.
NC(=S)N/N=C/c1ccc(-c2ccc([N+](=O)[O-])cc2)o1	.	.	0.891µM	.	-
CCc1ccccc1N(C)C(=O)Cc1c(C(=O)O)c(C)cn1C	.	.	.	.	-
CS(=O)(=O)N(Cc1ccc(F)cc1)Cc1nc2ccccc2c(=O)[nH]1	-	-	25µM	-	-
Nc1nc(SCC(=O)N2CCc3ccccc32)[nH]c(=O)c1-c1ccccc1	-	-106.5	?	-	?
SMILES	HPGD inh	PNC inhibitor	ALDH1A1 block	12-hLO inh	Lamin A splicing
O=C(CCn1nnc2ccccc21)Nc1nnc(Cc2ccccc2)s1	32µM	-	?	-	-
CCCC(=O)c1ccc(N2CCN(C(=O)c3ccccc3Br)CC2)c(F)c1	-	-	16µM	-	?
COc1ccc(-c2nsc(SCC(=O)NCC3CCCO3)n2)cc1 (stereo not drawn)	.	.	25.1µM	.	?
COc1ccccc1CNC(=O)C1CCN(S(=O)(=O)c2ccc3c(c2)CCCN3C(C)=O)CC1	.	.	.	.	-
Cc1ccc(S(=O)(=O)N(C)C)cc1NC(=O)CCc1c[nH]c2ccccc12	.	.	4.5µM	.	-
CC(C)CN1CCCC2(CCN(C(=O)c3ccco3)CC2)C1	-	.	?	-	.
Cc1ccc(Cn2cnc3c(oc4ccccc43)c2=O)cc1	.	.	.	.	-
Cc1cccc(/C(N)=N/OC(=O)Cc2ccccc2)c1	.	.	-	.	?
COc1ccc(Oc2ncc3nc(-c4cc(F)cc(F)c4)c(=O)n(C)c3n2)cc1	?	.	?	-	.
N#C/C(=C\c1ccc(N2CCCCC2)o1)C(=O)Nc1cccc(Br)c1	-	-108	?	-	?
